Results from publication PMC5540273 (PLoS ONE, 2017).

Test system: EPHA1
Conditions: concentration: 1 μM, replicates: in singlicate; n = 1
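Also: KINOMEscan kinase panel screen.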

Compound | %Inh
COc1cc2ncnc(Nc3cccc(Br)c3)c2cc1OC.Cl [GI230329] | 18%
CS(=O)(=O)CCNCc1nc(-c2ccc3ncnc(Nc4ccc(OCc5ccccc5)c(Cl)c4)c3c2)cs1.Cl [GW582764] | 8%
COc1ccc2cc(-c3nc(-c4ccccc4C(C)C)[nH]c3-c3ccncc3)ccc2c1 [SB-660566] | 22%
COc1ccc(Nc2nccc(N3CCC(NC(=O)C(C)c4ccc(Cl)cc4)CC3)n2)cc1 (stereo not shown) [GSK1379812] | 0%
Cc1ccccc1-c1cc(-c2c[nH]nc2-c2ccccn2)ccn1 [GW680061] | 3%
CC[C@@H]1CO[C@H](C(=O)Nc2ccccc2)CN1c1cc(-c2ccc3c(N)n[nH]c3c2)nc(NC)n1 [GSK2376236] | 3%
O=C1NC(=O)C(c2ccc(Cl)cc2)=C1Nc1cccc(Cl)c1 [SB-317651] | 0%
Cc1c(Cn2c3ccccc3n3c(=O)cc(N4CCOCC4)nc23)cccc1C(F)(F)F [GSK2306394] | 0%
Cc1ccc(NC(=O)Nc2ccccc2F)cc1-c1ccc(C(=O)Nc2ccncc2)cc1 [GSK1398477] | 0%
O=c1cc(N2CCOCC2)nc2n(Cc3cccc(Cl)c3Cl)c3ccccc3n12 [GSK2299009] | 14%
CC(=O)c1c(C)c2cnc(Nc3ccn(C)n3)nc2n(C2CCCC2)c1=O | 4%
COc1cccc(CNC(=O)NC2CCN(c3ccnc(Nc4ccc(F)cc4)n3)C2)c1 (stereo not shown) [GSK1379723] | 12%
CC(=O)c1c(C)c2cnc(Nc3ccc(N4CCNCC4)cn3)nc2n(C2CCCC2)c1=O | 24%
COc1cccc(C2=C(Nc3cc(Cl)c(O)c(Cl)c3)C(=O)NC2=O)c1 [SB-390767] | 8%
Cc1ccccc1Cn1ccn2c(=O)cc(N3CCOCC3)nc12 [GSK2269905] | 4%
Fc1ccc(-c2nn3cccc(F)c3c2-c2ccncc2)cc1 [GW475620] | 22%
Cc1nccc(-c2c(-c3ccc(F)cc3)ncn2CCCN2CCOCC2)n1.Cl [SB-282975] | 24%
Cc1cccc2c(-c3ccncn3)c(-c3ccc(F)cc3)nn12 [GW515532] | 16%
COc1ccc(Nc2nccc(NCCNC(=O)Nc3cc(C)ccc3C)n2)cc1 [GSK1379899] | 5%

Compound | %Inh
Nc1nccc(-c2c(-c3ccc(F)cc3)ncn2C2CCN(Cc3ccccc3)CC2)n1 [SB-219980] | 0%
CS(=O)(=O)Cc1ccc(Nc2nccc(-c3c(-c4cccc(NC(=O)C5CCCCC5)c4)nn4ncccc34)n2)cc1 [GSK350559] | 6%
Cc1ccc(NC(=O)Nc2ccc(Cl)c(C(F)(F)F)c2)cc1-c1ccc(C(=O)Nc2ccncc2)cc1 [GSK1398470] | 6%
O=c1cc(N2CCOCC2)nc2n(Cc3ccccc3F)ccn12 [GSK2297428] | 3%
O=C(Nc1n[nH]c2nc(-c3ccco3)c(Br)cc12)C1CCN(Cc2ccccc2)C1.O=C(O)[C@H](O)[C@@H](O)C(=O)O (stereo not shown) [SB-742034] | 0%
CCn1c(-c2c(N)noc2C)nc2cnccc21 [SB-737856] | 0%
Cn1cnc2c(N)ncnc21 [SKF-97623] | 0%
O=C(Nc1n[nH]c2cc(-c3ccsc3)ccc12)C1CC1 [SB-732932] | 3%
CN1c2ccc(-c3ccc(C(N)=O)cc3)cc2-c2[nH]ncc2S1(=O)=O | 8%
Cl.Cl.Cl.N#Cc1ccc(CCNc2nccc(-c3cccc(CN4CCNCC4)c3)n2)cc1 [GSK2137462] | 19%
Cn1cncc1C(=O)NC1CCN(c2ccnc(Nc3ccc(F)cc3)n2)C1 (stereo not shown) [GSK1379717] | 2%
CS(=O)(=O)CCNCc1nc(-c2ccc3ncnc(Nc4ccc5c(cnn5Cc5ccccc5)c4)c3c2)cs1.Cl.Cl [GW569716] | 14%
Cc1cnc(N)c(/C=C/c2cncc(C(=O)NCCc3ccc(Cl)cc3Cl)c2)c1.Cl [GSK190937] | 0%
CNCc1ccc2nc(NC(=O)c3ccc(C(C)(C)C)cc3)cn2c1 | 4%
CNc1cc(-c2ccc3c(N)n[nH]c3c2)nc(N)n1 [GSK2224810] | 9%
CNc1nc(-c2ccc3c(N)n[nH]c3c2)cc(N2C[C@@H](C(=O)Nc3ccccc3)CC[C@H]2C)n1 [GSK2298859] | 14%
COc1ccc(Nc2nccc(N3CCC(NC(=O)c4cc5ccccc5s4)C3)n2)cc1 (stereo not shown) [GSK1379738] | 17%
COc1ccc(CSc2nnc(-c3ccc4nccn4c3)o2)cc1C(F)(F)F | 0%
